Assay [1] can be described thus: qHTS assay to test for compound auto fluorescence at 535 nm (green) in HEK293 cells (AID 720680). On the technique in general: Quantitative high-throughput screening tests each substance at several concentrations.
Assay [2] in a line: qHTS assay to test for compound auto fluorescence at 460 nm (blue) in HEK293 cell free culture (AID 720681). Summed up: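 Blue fluorescence (Ex 405/Em 460 nm, triamterene-equivalent) was read immediately after pin transfer of compound or DMSO into medium (DMEM, 10% FBS) without cells.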
Assay [3] can be described thus: qHTS assay to test for compound auto fluorescence at 535 nm (green) in HEK293 cell free culture (AID 720682). In short, it runs like this: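 Measurement is a direct plate read of green fluorescence (485 nm in, 535 nm out) after compound addition to serum-supplemented DMEM lacking cells, with fluorescein used to express intensities.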
Assay [4] in a line: qHTS assay to test for compound auto fluorescence at 590 nm (red) in HEK293 cell free culture (AID 720683). In short, it runs like this:
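Red-channel autofluorescence of compounds in culture medium (DMEM, 10% FBS), no cells, measured at 540/590 nm. Rose Bengal sodium is the reference fluorophore for equivalence.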

Assay [5] is described as follows: qHTS assay to test for compound auto fluorescence at 590 nm (red) in HepG2 cell free culture (AID 720684). Summed up:
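Plate contents were MEM with 10% FBS plus test compound or DMSO, no cells. Fluorescence was recorded with 540 nm excitation and 590 nm emission.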

Assay [6] is described as follows: qHTS assay to test for compound auto fluorescence at 460 nm (blue) in HepG2 cell free culture (AID 720685). In short, it runs like this: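 Compound (23 nL) or DMSO pinned into cell-free MEM with 10% FBS; blue fluorescence read at 405/460 nm excitation/emission, expressed as auto-fluorescence equivalency to triamterene.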
The nature of assay [7]: qHTS assay to test for compound auto fluorescence at 535 nm (green) in HepG2 cell free culture (AID 720686).
In assay [8] the target is Glucocorticoid receptor (Homo sapiens) (UniProt P04150). The assay is described as follows: qHTS assay to identify small molecule agonists of the glucocorticoid receptor (GR) signaling pathway (AID 720691; active = well fitted activation curve with a large enough effect in the signal ratio in the repeat runs, not every such curve was filed as active; inconclusive = weak or mixed curves, or effect the other way; inactive = no such curve, though single readings can be large or run the other way; the % refers to the signal ratio; also: potency is read from the fitted curve at half-maximal effect). The settings on record: GR-bla HeLa, beta-lactamase reporter ratio, 18 h; activation: at 62.4 µM (top of the series) unless noted. In short, it runs like this:
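GR-bla HeLa cells carrying a GRE-driven beta-lactamase reporter, exposed to compounds for 18 h at 37 C. Reporter activation read as fluorescence after 2 h with LiveBLAzer B/G FRET substrate at room temperature.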

Assay [9] is described as follows: qHTS assay to test for compound auto fluorescence at 460 nm (blue) in HepG2 cells (AID 720687). In short, it runs like this:
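Blue-channel autofluorescence (Ex/Em 405/460 nm, triamterene-equivalent) was measured after 1 hr compound exposure at 37 C, 5% CO2. Cells were HepG2, plated overnight at 37 C in MEM plus 10% FBS.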

Assay [10] concerns the target Glucocorticoid receptor (Homo sapiens) (UniProt P04150). The assay is described as follows: qHTS assay to identify small molecule antagonists of the glucocorticoid receptor (GR) signaling pathway (AID 720692; active = well fitted inhibition curve with a large enough effect in the signal ratio in the repeat runs, not every such curve was filed as active; inconclusive = weak or mixed curves, or effect the other way; inactive = no such curve, though single readings can be large or run the other way; the % refers to the signal ratio; also: potency is read from the fitted curve at half-maximal effect). In short, it runs like this: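 GR-bla HeLa cells carrying a GRE-driven beta-lactamase reporter received compound after 4 h plating, then dexamethasone (5 nM final). After 18 h at 37C, the FRET substrate was loaded for 2 h at room temperature and fluorescence read.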

The values that follow come from PubChem BioAssay (Tox21).

A number with no mark means an inactive call. Calls of active or inactive are those of the source. Unless noted, calls follow the shape of the dose curve; as a rule, active = well fitted curve in the direction sought with a large enough effect in the repeat runs; inconclusive = weak or mixed curves; inactive = flat fitted curve, though single readings scatter.
% is scaled to controls: 0 for no effect and ±100 for the full control effect.

Sequence of Glucocorticoid receptor (Homo sapiens) (P04150 whole entry, looked up): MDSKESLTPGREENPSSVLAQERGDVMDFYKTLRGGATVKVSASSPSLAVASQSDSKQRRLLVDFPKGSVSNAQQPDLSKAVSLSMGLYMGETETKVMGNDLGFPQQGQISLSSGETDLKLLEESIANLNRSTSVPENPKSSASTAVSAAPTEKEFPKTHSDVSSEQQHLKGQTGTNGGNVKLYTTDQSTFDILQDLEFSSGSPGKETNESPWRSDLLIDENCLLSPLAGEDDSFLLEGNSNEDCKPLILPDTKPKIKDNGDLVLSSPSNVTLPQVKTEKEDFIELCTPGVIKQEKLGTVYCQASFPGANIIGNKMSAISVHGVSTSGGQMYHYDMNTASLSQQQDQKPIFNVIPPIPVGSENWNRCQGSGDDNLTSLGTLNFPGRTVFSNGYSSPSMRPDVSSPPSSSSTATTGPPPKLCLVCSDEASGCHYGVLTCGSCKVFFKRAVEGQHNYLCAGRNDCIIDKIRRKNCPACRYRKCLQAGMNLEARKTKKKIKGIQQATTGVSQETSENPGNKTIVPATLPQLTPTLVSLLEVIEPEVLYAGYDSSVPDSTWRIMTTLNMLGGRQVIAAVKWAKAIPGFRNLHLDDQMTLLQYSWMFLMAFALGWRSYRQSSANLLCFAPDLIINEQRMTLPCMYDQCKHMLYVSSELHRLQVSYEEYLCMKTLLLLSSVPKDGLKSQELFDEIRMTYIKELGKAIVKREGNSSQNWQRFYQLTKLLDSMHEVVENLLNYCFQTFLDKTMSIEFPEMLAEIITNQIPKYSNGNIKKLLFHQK

`C=CC(=O)OCCOCCOC(=O)C=C`: the outcome in assay [1], in assay [2], in assay [3] and in assay [6] was inactive. Further, the Potency result in assay [4], in [5], in [7] and in assay [8] was “inactive” in each case.
With `CN1C[C@H]2c3ccccc3Oc3ccc(Cl)cc3[C@@H]2C1`, the compound was called inactive in assay [1], in assay [2], in [3], in [6] and in assay [9]. Also, the Potency result in assay [4] and in assay [5] was “inactive” each time.
As for `CCCCCCCC/C=C\CCCCCCCC(=O)OCC`, the call in assay [1], in [2], in assay [3] and in assay [6] was inactive. Also, the Potency result in [4], in [5], in assay [7] and in [10] was “inactive” in each case.
As to `O=C(Nc1ccc(S(=O)(=O)N2CCOCC2)cc1)c1cc(Cl)ccc1NS(=O)(=O)c1ccc(Cl)s1`, the compound was classed as inactive in assay [1], in [2], in assay [3], in assay [6] and in assay [9]. The Potency entry in assay [4], in assay [5] and in [7] was “inactive” each time. Further, in [10], the Potency was 26.8 µM (active).
`ClCCOCCOCCCl`: the outcome in assay [1], in assay [2], in assay [3], in assay [6] and in [9] was inactive. The Potency entry in assay [4] and in assay [5] was “inactive” in each case.
Take `CN(C)CCN(Cc1ccc(Cl)cc1)c1ccccn1`: in [1], the fluorescence, % of fluorescein is 0.0009% [at 18.6 µM]. Further, the fluorescence, % of fluorescent control in assay [2] was -0.0429% [at 18.6 µM]; in assay [4] it was -0.237% [at 18.6 µM]; in [6] it was 0.027% [at 18.6 µM]; in [9] it was -0.0264% [at 18.6 µM]. Also, the activity change in assay [3] was 2e-05% [at 18.6 µM]. Also, in assay [5], the fluorescence, % of Rose Bengal is 0.0021% [at 18.6 µM]. The Potency entry in assay [8] and in [10] was “inactive” throughout.
Consider `Cc1ncc(CO)c(C=O)c1O`, for which the compound was classed as inactive in assay [1], in assay [2], in assay [3], in [6] and in [9]. Also, the Potency result in [4], in assay [5], in [7] and in assay [10] was “inactive” throughout.
Take `Nc1cc(C(=O)O)c(O)c(S(=O)(=O)O)c1`: the outcome in assay [1], in [2], in assay [3], in assay [6] and in assay [9] was inactive. Moreover, the Potency result in assay [4], in assay [5], in [7] and in assay [10] was “inactive” each time.
For `CC(CSC(=O)c1ccccc1)C(=O)N1C[C@@H](Sc2ccccc2)C[C@H]1C(=O)O` (stereo partly specified), the result in assay [1], in [2], in assay [3], in [6] and in assay [9] was inactive. Moreover, the Potency result in assay [4], in [5], in [7] and in assay [10] was “inactive” each time.
Consider `COC(C)OC`, for which the result in [1], in assay [2], in assay [3], in assay [6] and in assay [9] was inactive. Also, the Potency result in [4], in [5], in assay [8] and in assay [10] was “inactive” each time.
On to `CC(C)=CCC/C(C)=C/CC/C(C)=C/CO`, for which the compound was classed as inactive in assay [1], in assay [2], in assay [3], in assay [6] and in assay [9]. The Potency entry in [4] and in assay [5] was “inactive” throughout.
As for `CN(C)CCN(Cc1ccccc1)c1ccccn1`, the compound was called inactive in assay [1], in [2], in assay [3], in [6] and in [9]. Further, the Potency result in assay [4], in assay [5], in assay [7] and in assay [10] was “inactive” each time.
On to `C/C=C/C(=O)CC`, for which, in assay [1], the fluorescence, % of fluorescein is 0.0426% [at 18.6 µM]. Moreover, the fluorescence, % of fluorescent control in assay [2] was 0.0584% [at 18.6 µM]; in assay [4] it was -0.144% [at 18.6 µM]; in [6], -0.0097% [at 18.6 µM]; in assay [9], -0.0002% [at 18.6 µM]. Also, in assay [3], the activity change is 0.0169% [at 18.6 µM]. The fluorescence, % of Rose Bengal in assay [5] is 0.0791% [at 18.6 µM]. Further, in [8], the activation was -3.49% [at 15 µM]. Also, the Potency entry in assay [10] is “inactive”.
As for `COc1ccc(C)cc1[N+](=O)[O-]`, the compound was called inactive in [1], in assay [2], in [3], in assay [6] and in assay [9]. In addition, the Potency result in assay [4], in assay [5], in assay [7] and in assay [10] was “inactive” throughout.
Consider `CC/C=C\CCOC(=O)CC`, for which the compound was classed as inactive in [1], in [2], in assay [3], in assay [6] and in [9]. For the same compound, the Potency entry in assay [4] and in assay [5] was “inactive” each time.
`C/C=C/C=C/CO`: the compound was classed as inactive in [1], in assay [2], in [3] and in assay [6]. For the same compound, the Potency entry in [4], in [5], in assay [7], in assay [8] and in assay [10] was “inactive” each time.
For the compound `O=C(O)CC(=O)C(=O)O`, the outcome in [1], in [2], in assay [3], in assay [6] and in assay [9] was inactive. In addition, the Potency result in [4], in assay [5], in assay [8] and in assay [10] was “inactive” throughout.
Regarding `C[N+]1(C)CCC(OC(=O)C(O)(c2ccccc2)C2CCCC2)C1` (stereo unspecified), the result in [1], in assay [2], in assay [3], in assay [6] and in assay [9] was inactive. Also, the Potency result in assay [4], in [5] and in [8] was “inactive” in each case.
Turning to `Cc1cc(C(=O)O)ccc1[N+](=O)[O-]`, the outcome in assay [1], in [2], in [3], in assay [6] and in [9] was inactive. Further, the Potency result in assay [4], in assay [5] and in assay [8] was “inactive” throughout.
With `CCCCOC(=O)CCCCCCCC(=O)OCCCC`, the result in assay [1], in assay [2], in assay [3], in [6] and in assay [9] was inactive. The Potency entry in assay [4] and in [5] was “inactive” in each case.
For `O=C(OCCCCCCOC(=O)c1ccccc1)c1ccccc1`, the result in assay [1], in [2], in assay [3] and in [6] was inactive. Further, the Potency entry in assay [4], in assay [5], in assay [7] and in [10] was “inactive” each time.
Turning to `CC[N+]1(CC)CCC(=C(c2ccccc2)c2ccccc2)C1C` (stereo unspecified), the compound was classed as inactive in assay [1], in assay [2], in assay [3] and in assay [6]. In addition, the Potency entry in assay [4], in [5], in assay [7], in assay [8] and in [10] was “inactive” throughout.
For `CCO[C@H](Cc1ccc(OCCc2ccc(OS(C)(=O)=O)cc2)cc1)C(=O)O`, the compound was classed as inactive in assay [1], in assay [2], in [3], in assay [6] and in assay [9]. Also, the Potency result in assay [4], in assay [5], in assay [7], in [8] and in assay [10] was “inactive” in each case.
Regarding `CCN(CC)CCNc1ccc(CNC=O)c2sc3ccc(OC)cc3c(=O)c12`, the compound was classed as inactive in assay [1], in [2], in assay [3], in assay [6] and in [9]. Also, the Potency result in assay [4] and in assay [5] was “inactive” throughout. Also, the Potency in assay [8] is 49 µM [inconclusive] (active).
